From PubChem BioAssay
HCMV inh – qHTS Assay for inhibitors of the human cytomegalovirus (HCMV); HFF cells, HCMV-luciferase reporter, 72 h; stronger effect = lower value; activity change, negative = inhibition, % at 57.5 µM; 410,000 compounds, 4.5% hits; in the data active means activity change below about -60%; inconclusive means no clear call, values can overlap the other calls; inactive means above about -39%
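Two compound doses tested in HFFs infected with HCMV-luciferase, MOI 1 PFU/cell, 72 h at 37C. Lysate luminescence read with OneGlo; data normalized against buffer-only and 10uM Salinomycin inhibitor controls.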
HCV inh – qHTS Assay for Inhibitors of Hepatitis C Virus (HCV); Huh7.5.1 HCVcc-Cre infection, luciferase reporter, 44 h; Potency, µM (top dose mostly 41.8 µM), for inactives: at the highest dose activity change, negative = inhibition, most hits filed as inhibitors; 340,000 compounds, 3.4% hits; further: potency means the concentration at half of the fitted maximal effect
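Luciferase read-out (15 sec integration) after a 15 min room-temperature substrate step quantifies HCVcc-Cre infection. Cells, 1,000 per well, had compound added 4 h post-plating, then virus at ~0.5 moi, and were cultured 44 h.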
Pf growth 96h – Primary qHTS for delayed death inhibitors of the malarial parasite plastid, 96 hour incubation | 320,000 compounds, 6.9% hits | AID 504834, 2011 | Potency, µM (top dose mostly 28.7 µM), for the others: top-dose activity change, negative = inhibition, actives largely listed as inhibitors | P. falciparum luciferase reporter growth, 96 h; further: potency means the concentration at half of the fitted maximal effect
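Plates of compound plus infected erythrocytes (2% hematocrit, 0.05% parasitemia final) incubate 96 hours, 37 C, 5% CO2. Detection reagent added; reduced luminescence from the parasites' luciferase reporter flags inhibition.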
Pf growth 48h – Primary qHTS for delayed death inhibitors of the malarial parasite plastid, 48 hour incubation; P. falciparum luciferase growth in erythrocytes, 48 h; Potency, µM (series often up to 28.7 µM), without a hit: at the top dose activity change, negative = inhibition, hits mostly inhibitors; 310,000 compounds, 5.9% hits; further: potency means the concentration at half of the fitted maximal effect
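Luciferase-expressing P. falciparum in infected erythrocytes (2% hematocrit, 0.1% parasitemia final) in RPMI 1640/0.5% Albumax were exposed to compound for 48 hours at 37 C, 5% CO2; growth read as luminescence.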
The depositor's hits bear a star; [ ] = another dose, or the depositor's remark. In the library only some 13% were active in any assay of this set; here they are far more common. Unless noted, the call rests on the fitted dose curve; in most records, active means well fitted inhibition curve with a large enough effect; inconclusive means small, poorly fitted or top-dose-only effect, or another doubt; inactive means no such curve, though single readings can be large or run the other way. On the % scale 0 is the no-effect control and ±100 the full control effect.

How did CCOC(=O)CSc1nc2ccc(NC(=O)CSc3nnnn3Cc3ccccc3)cc2s1 do in these assays?
HCMV inh: 4; HCV inh: 14%; Pf growth 96h: 3%; Pf growth 48h: -24%

How did CC(=O)Oc1ccc(-c2ccc(C(=O)OCC(=O)c3c(N)n(C)c(=O)n(C)c3=O)cc2)cc1 do in these assays?
HCMV inh: -62*; HCV inh: inconclusive

What do the screens show for `Cc1ccc(C2=CC(C)(c3ccc(C)cc3)Nc3nc(C(F)(F)F)nn32)cc1` (stereo not drawn)?
HCMV inh: -23; HCV inh: inconclusive; Pf growth 96h: inconclusive; Pf growth 48h: inconclusive

Results for O=C(NC1CCCC1)c1cc(COc2ccc3ncccc3c2)on1 ?
HCV inh: 3.5µM*; Pf growth 96h: -6%; Pf growth 48h: -20%

Results for CC(=O)N(c1ccccc1)C1CCCC1 ?
HCMV inh: -1; HCV inh: 14%; Pf growth 96h: 0%; Pf growth 48h: -1%

How did CCOC(=O)C1=C(Nc2ccc(Br)cc2)C(=O)N(CC)C1 do in these assays?
HCMV inh: -12

Results for COc1cc(NC(=O)COC(=O)c2[nH]c(C)c(C(C)=O)c2C)cc(OC)c1 ?
HCMV inh: inconclusive; HCV inh: 10µM*

Results for Oc1ccc(Cl)cc1CNCc1ccc(C(F)(F)F)cc1 ?
HCMV inh: -30; HCV inh: 23%; Pf growth 96h: 5.9µM*; Pf growth 48h: 1.2µM*

What do the screens show for `COc1ccc(NC(=O)N2CCc3c(sc4c3CCCC4)C2c2ccc(F)cc2)cc1` (stereo not drawn)?
HCMV inh: -16

What do the screens show for `COc1ccc(N2CCN(C(=O)c3cc4c(-c5cccc(OC)c5)nn(C)c4s3)CC2)cc1`?
HCMV inh: -24; HCV inh: 6.3µM*; Pf growth 96h: -6%; Pf growth 48h: inconclusive

How did COc1ccc(N2C(=O)C3C(c4ccc(OC)cc4O)NC(Cc4ccccc4)(C(=O)O)C3C2=O)cc1 (stereo not drawn) do in these assays?
HCMV inh: -16; HCV inh: 26%; Pf growth 96h: 82%[5.75 µM]; Pf growth 48h: 2%

How did Cc1ccc(-c2nc(CS(=O)CC(=O)NCCc3ccc(Cl)cc3)c(C)o2)cc1 (stereo not drawn) do in these assays?
HCMV inh: -10

Results for C/C(=N\Nc1ccc([N+](=O)[O-])cc1)c1ccc(C#N)cc1 ?
HCMV inh: -18; HCV inh: 6%; Pf growth 96h: 19%; Pf growth 48h: 59%

What do the screens show for `N#Cc1ccc(-c2nc3c4ccccc4ccn3c2Cc2cccc(Cl)c2)cc1`?
HCMV inh: 4

How did CCCCn1cc(S(=O)(=O)c2ccc(OC)cc2)c(=O)c2cc(F)c(N3CCOCC3)cc21 do in these assays?
HCMV inh: -6

How did O=c1c2ccccc2oc2ccc(-c3ccc4cc[nH]c4c3)cc12 do in these assays?
HCV inh: 16µM*

How did O=C(c1ccccc1Cc1ccccc1)N1CCN(S(=O)(=O)c2ccccc2[N+](=O)[O-])CC1 do in these assays?
HCMV inh: -27; HCV inh: 17%; Pf growth 96h: 13µM*; Pf growth 48h: inconclusive

Results for CC(C)Sc1ncc(Cl)c(C(=O)Nc2nnc(C(C)C)s2)n1 ?
HCMV inh: -3

How did COc1ccccc1CNS(=O)(=O)c1ccc(-c2cc(C(F)(F)F)on2)s1 do in these assays?
HCMV inh: -30

Results for COc1ccc(NC(=O)C2CCN(C(=O)c3sc4nc[nH]c(=O)c4c3C)CC2)cc1Cl ?
HCMV inh: 30

What do the screens show for `COc1ccc(S(=O)(=O)N2CCCCC2)cc1NC(=O)CCCOc1ccccc1`?
HCMV inh: -5; HCV inh: 8%; Pf growth 96h: -18%; Pf growth 48h: inconclusive

Results for Cc1c(C(=O)Nc2ccc(F)cc2)oc2ccc(S(=O)(=O)N3CCC4(CC3)OCCO4)cc12 ?
HCMV inh: -63*; HCV inh: 4.5µM*; Pf growth 96h: inconclusive; Pf growth 48h: 9.3µM*

What do the screens show for `CCc1ccc(NC(=O)C(CC)n2c(=O)c(C(F)(F)F)nc3ccccc32)cc1` (stereo not drawn)?
HCMV inh: 0

How did COCc1cc(=O)[nH]c(Nc2nc3ccc(C)cc3o2)n1 do in these assays?
HCMV inh: -102*; HCV inh: inconclusive; Pf growth 96h: inconclusive; Pf growth 48h: 2.9µM*

How did CC(Sc1nc2cc(Cl)ccc2s1)C(=O)Nc1cccc(S(=O)(=O)N2CCOCC2)c1 (stereo not drawn) do in these assays?
HCMV inh: -27; HCV inh: inconclusive; Pf growth 96h: 13µM*; Pf growth 48h: -22%

What do the screens show for `N#Cc1c(SCC(=O)Nc2ccc(Cl)cc2Cl)sc2c(O)cc(=O)[nH]c12`?
HCMV inh: -30; HCV inh: inconclusive; Pf growth 96h: 6%; Pf growth 48h: 2.9µM*

How did Cc1ccc(NC(=O)CNc2cccc(Br)c2)cc1S(=O)(=O)N1CCOCC1 do in these assays?
HCMV inh: -27; HCV inh: inconclusive

Results for Cc1cc(S(=O)(=O)N2CCN(Cc3ccc4c(c3)OCO4)CC2)cc(C)c1N1CCCC1=O ?
HCMV inh: -96*; HCV inh: 11%; Pf growth 96h: inconclusive; Pf growth 48h: 10%

How did Cc1ccc(S(=O)(=O)CCC(=O)NCCN2C(=O)S/C(=C\c3ccccc3)C2=O)cc1 do in these assays?
HCMV inh: -26; HCV inh: inconclusive; Pf growth 96h: inconclusive; Pf growth 48h: 4%

Results for O=C(Nc1ccccc1C(=O)N1CCCCC1)c1nsc2ccccc12 ?
HCMV inh: 0

How did CC(C)C(c1nnnn1CC1CCCO1)N1CCN(C2CCCC2)CC1 (stereo not drawn) do in these assays?
HCMV inh: 1; HCV inh: 6%; Pf growth 96h: 13µM*; Pf growth 48h: 6%

Results for COc1ccc(-c2noc(CCC(=O)NCCCN3CCC(Cc4ccccc4)CC3)n2)cc1 ?
HCMV inh: inconclusive; HCV inh: 2.5µM*; Pf growth 96h: -95%; Pf growth 48h: 0%

How did Cc1ccc(C(=O)NNC(=O)c2ccccc2O)cc1S(=O)(=O)N1CCCCC1 do in these assays?
HCMV inh: -29; HCV inh: 13µM*; Pf growth 96h: 7%; Pf growth 48h: inconclusive

What do the screens show for `O=C(CN1CCCCC1)Nc1ccccc1NC(=O)CN1CCCCC1`?
HCMV inh: 26; HCV inh: -14%; Pf growth 96h: 63%; Pf growth 48h: 2%

Results for CCOC(=O)C1CCCN(C(=O)C2CCN(Cc3nc(-c4ccc(Cl)cc4)oc3C)CC2)C1 (stereo not drawn) ?
HCMV inh: -25; HCV inh: 11µM*

Results for CC(C)[C@@H](C(=O)N1CCCC1)N1C(=O)N2CCc3c([nH]c4ccccc34)[C@@]2(C)C1=O ?
HCMV inh: -26; HCV inh: -4%; Pf growth 96h: 10µM*; Pf growth 48h: inconclusive

Results for Cc1cc(Cn2nc(-c3ccccc3)cc2C(=O)NCc2cccc(Br)c2)on1 ?
HCMV inh: 41; HCV inh: 5.6µM*; Pf growth 96h: inconclusive; Pf growth 48h: inconclusive
